According to PubChem BioAssay:
Several values for one entry are separate records, joined by “and”; a condition that tells them apart may be missing. Identical values can stand only once. For some assays here: Potency and affinity values are given separately. Activity calls are given as the source filed them. Unless noted, how the calls were made is not given here.

Legend:
[1] = galactose survival enhancers in mitochondrial complex I cybrids – cell-based, galactose medium, ATP luminescence, primary screen (AID 1645843;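 active means z-score of at least 1.8 in each of two replicates, scored against plate mean and spread of sample wells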;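 further: positive z means more ATP and so rescue of galactose-driven cybrid death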); conditions: complex I mutant cybrid cells, 72 h, stronger effect = higher value
[2] = compounds altering circadian rhythm period length – cell-based, LOPAC library, luminescence reporter (AID 2774); conditions: circadian reporter cells, at 7 µM, actives lie on both sides;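 further: values are relative to mean of DMSO wells on each plate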
[3] = blockers of cellular phospholipid synthesis – cell-based, LOPAC library, screen 4, primary screen (AID 1347384); conditions: animal cells, phospholipid biosynthesis inhibition screen; at 10 µM
[4] = blockers of polyQ-driven CASP3 activation – cell-based (AID 1583); conditions: polyglutamine-induced caspase-3 activation, cell assay; stronger effect = higher value;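 tested at 10 µM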
[5] = yeast 75Q aggregation reduction – 75Q-TubU reporter (AID 1593); conditions: Yeast 75Q polyglutamine aggregation reporter
[6] = restoration of touch response, mutant HTT neurons – whole organism, C. elegans mechanosensory neurons, N-terminal huntingtin (AID 1599); conditions: C. elegans polyQ-huntingtin mechanosensory neurons, stronger effect = higher value
[7] = blockers of cytochrome c efflux from mitochondria – biochemical, purified mitochondria (AID 1603); conditions: stronger effect = lower value;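 further: mouse liver mitochondria challenged with calcium chloride; signal normalized to the plate average as 100%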
[8] = compounds altering viability of human ES cells (AID 493140); conditions: human embryonic stem cell survival screen; stronger effect = higher value;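 further: cells exposed to compounds for four days before counting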
[9] = system: Hepatitis C virus NS3 helicase; experiment: blockers of NS3h binding to ssDNA – biochemical, fluorescence polarization, LOPAC1280 library, primary screen (AID 687035; in the data active means inhibition above about 37%); conditions: Purified HCV NS3 helicase, Cy5-dT15 ssDNA binding fluorescence polarization; stronger effect = higher value; concentration not given here
[10] = compounds altering Cy5-DNA-NS3h complex signal – biochemical, LOPAC1280, artefact control for HCV NS3 helicase inhibitor project (AID 687037); conditions: Cy5-DNA-NS3h complex fluorescence interference counterscreen
[11] = growth inhibition, single agents and combos, LFS_MB_1R, cell-based, cisplatin or BGB combos, synergistic combos for chromothripsis tumors (AID 1671452; in the data active means inhibition above about 80%;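 further: cells exposed for 96 hours before readout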); conditions: LFS_MB_1R medulloblastoma cells, stronger effect = higher value
[12] = growth inhibition, single agents and combos, CRL2098, cell-based, BGB or cisplatin IC20 combos, synergistic combos for chromothripsis tumors (AID 1671454; in the data active means inhibition above about 80%;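 further: cells exposed for 96 h before readout; 0% = vehicle DMSO and 100% = killing by high DMSO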); conditions: CRL2098 osteosarcoma cells, drug combinations, stronger effect = higher value
[13] = growth inhibition, single agents and combos, HD-MB03, cell-based, BGB or cisplatin IC20 combos, synergistic combos for chromothripsis tumors (AID 1671455; in the data active means inhibition above about 83%;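 further: 0% = vehicle DMSO and 100% = high DMSO as cytotoxic control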); conditions: HD-MB03 medulloblastoma cells, stronger effect = higher value
[14] = growth inhibition, single agents and combos, UWB1.289, cell-based, BGB or cisplatin combos, synergistic combos for chromothripsis tumors (AID 1671456; in the data active means inhibition above about 80%;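 further: cells exposed to compound for four days; 0% = vehicle DMSO and 100% = killing by high DMSO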); conditions: UWB1.289 ovarian carcinoma cells, stronger effect = higher value
[15] = growth inhibition, single agents and combos, LFS_MB_2R, cell-based, cisplatin combos, synergistic combos for chromothripsis tumors (AID 1671457; in the data active means inhibition above about 80%;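 further: cells exposed to compound for four days before readout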); conditions: LFS_MB_2R medulloblastoma cells, stronger effect = higher value
[16] = UWB1.289_BRCA1 ovarian cancer growth, cell-based, BGB or cisplatin combinations (AID 1671459; in the data active means inhibition above about 80%); conditions: UWB1.289 BRCA1 ovarian carcinoma, drug combinations, stronger effect = higher value
[17] = drug combination toxicity in non-malignant astrocytes – cell-based, BGB or cisplatin IC20 combos, cytotoxicity control for chromothriptic childhood tumor combination screen (AID 1671460; in the data active means inhibition above about 80%;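 further: cells exposed to compounds for 96 hours before viability readout; 0% = vehicle and 100% = killing control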); conditions: Human astrocytes, viability inhibition, drug combinations, at 0.5 µM, stronger effect = higher value
[18] = BT084 cell growth, single and combined drugs, ICGC_MB145, cisplatin and BGB IC40 combos (AID 1671461; in the data active means inhibition above about 80%;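 further: cells exposed to drugs for 96 hours; 0% = vehicle DMSO and 100% = high DMSO full killing control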); conditions: BT084 medulloblastoma cells, drug combinations, stronger effect = higher value
[19] = RCMB18 cell growth, single agent and combined, cisplatin and BGB IC40 combos (AID 1671462; in the data active means inhibition above about 80%;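 further: cells exposed to compound for four days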); conditions: RCMB18 medulloblastoma cells, stronger effect = higher value
[20] = CRL1545 cell growth, single agent and combined, cisplatin and BGB IC20 combos (AID 1671464; in the data active means inhibition above about 80%;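 further: cells exposed to compound for 96 hours before readout; 0% = vehicle DMSO and 100% = high DMSO killing control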); conditions: CRL1545 osteosarcoma cells, stronger effect = higher value
[21] = measured here: combination with BGB IC40, at 0.05 µM
[22] = measured here: combination with cisplatin, at 0.5 µM
[23] = measured here: combination with cisplatin, at 5 µM
[24] = measured here: combination with BGB at IC20, at 0.5 µM
[25] = measured here: combination with cisplatin at IC20, at 0.5 µM
[26] = measured here: combo with BGB at IC20, at 0.5 µM
[27] = measured here: combo with cisplatin at IC20, at 0.5 µM
[28] = measured here: inhibition with BGB combination, at 0.05 µM
[29] = measured here: inhibition with cisplatin combination, at 0.05 µM
[30] = BGB combination, concentration series, at 5 µM
[31] = cisplatin combination, concentration series, at 5 µM
[32] = measured here: combo with BGB IC20
[33] = measured here: combo with cisplatin IC20
[34] = cisplatin combination, at 0.5 µM
[35] = measured here: BGB IC40 combination 0.05 uM, at 0.05 µM
[36] = measured here: BGB IC40 combination, at 0.05 µM
[37] = measured here: with BGB IC20 combination, at 0.5 µM
[38] = measured here: with cisplatin IC20 combination, at 0.5 µM

## O=C(O)Cc1cccc2ccccc12
[1]
  z-score: 0.46 (inactive)

## NCCC(O)(P(=O)(O)O)P(=O)(O)O
[1]
  z-score: 0.62 (inactive)

## COc1ccccc1O
[1]
  z-score: 0.615 (inactive)

## CC(C)NC[C@@H](O)COc1ccc(CC(N)=O)cc1
[2]
  period change: 0.075 h (inactive)

## Nc1c[n+](N2CCOCC2)no1
[3]
  outcome: inactive

## CCOc1ccccc1OCC1CNCCO1 (stereo not given)
[4]
  inhibition: -5.29%
[5]
  score: 1.39
[6]
  rescue above control: -3.95
[7]
  cytochrome c release ratio: 1.06

## Clc1cc(Cl)c(OCC#CI)cc1Cl
[4]
  inhibition: 55.6%
[5]
  score: -0.06
[6]
  rescue above control: 11
[7]
  cytochrome c release ratio: 8.98

## O=C1NCN(c2ccccc2)C12CCN(CCCC(c1ccc(F)cc1)c1ccc(F)cc1)CC2
[2]
  period change: -0.085 h (inactive)
[8]
  survival: 0.417 (inactive)
[9]
  inhibition: 0% (inactive)
[10]
  fluorescence ratio (interference): 1 (inactive)
[3]
  outcome: inactive
[1]
  z-score: -0.995 (inactive) and -1.48 (inactive)

## O=C(OCCOCCO)c1ccccc1Nc1cccc(C(F)(F)F)c1
[8]
  survival: 2.08 (inactive)

## O=P(O)(O)C(Cl)(Cl)P(=O)(O)O
[3]
  outcome: inactive

## CCC1C(=O)OCC1Cc1cncn1C (stereo not given)
[3]
  outcome: inactive

## CN(C)CCCO[C@@H]1[C@H]2OC(C)(C)O[C@H]2O[C@@H]1C(O)CO (stereo not given in full)
[2]
  period change: -0.08 h (inactive)
[9]
  inhibition: -4% (inactive)
[10]
  fluorescence ratio (interference): 1 (inactive)

## Cc1ccc2nc(N)[nH]c(=O)c2c1Sc1ccncc1
[11]; at 0.5 µM
  inhibition: -7.14% (inactive)
[11]; [21]
  inhibition: -4.51%
[11]; [22]
  inhibition: -35.9%
[11]; [23]
  inhibition: 0.93%
[12]; at 0.5 µM
  inhibition: -63.7% (inactive)
[12]; [24]
  inhibition: -72.3%
[12]; [25]
  inhibition: -84.4%
[13]; at 0.5 µM
  inhibition: -15.4% (inactive)
[13]; [26]
  inhibition: -11.9%
[13]; [27]
  inhibition: -25.1%
[14]; at 0.5 µM
  inhibition: -17.5% (inactive)
[14]; [28]
  inhibition: 4.97%
[14]; [29]
  inhibition: -23%
[15]; at 0.5 µM
  inhibition: -12.4% (inactive)
[15]; [22]
  inhibition: -25.9%
[15]; [23]
  inhibition: -11.5%
[16]; [30]
  inhibition: -8.1%
[16]; at 0.5 µM
  inhibition: -23.6% (inactive)
[16]; [31]
  inhibition: -9.76%
[17]
  inhibition: -6.91% (inactive)
[17]; [32]
  inhibition: -8.77%
[17]; [33]
  inhibition: -12.3%
[18]; at 0.5 µM
  inhibition: 3.52% (inactive)
[18]; [34]
  inhibition: -1.35%
[18]; cisplatin combination, at 5 µM
  inhibition: -137%
[18]; [35]
  inhibition: -7.71%
[18]; single agent, at 5 µM
  inhibition: 6.61%
[19]; at 0.5 µM
  inhibition: -22.7% (inactive)
[19]; cisplatin combo, at 5 µM
  inhibition: -4.62%
[19]; [36]
  inhibition: -25.2%
[19]; [22]
  inhibition: -45.9%
[19]; single agent, at 5 µM
  inhibition: 12.6%
[20]; at 0.5 µM
  inhibition: -26.5% (inactive)
[20]; [37]
  inhibition: -34.6%
[20]; [38]
  inhibition: -24.4%
[20]; single agent, at 0.05 µM
  inhibition: -59.1%
[20]; single agent, at 5 µM
  inhibition: -14.1%

## C[C@@H]1CCC[C@H](C)N1
[8]
  survival: 4.42 (inactive)

## CN1C[C@@H]2C[C@H]1CN2c1cc2c(cc1F)c(=O)c(C(=O)O)cn2C1CC1
[11]; at 0.5 µM
  inhibition: -32.5% (inactive)
[11]; [21]
  inhibition: -27.6%
[11]; [22]
  inhibition: -60%
[11]; [23]
  inhibition: -44.9%
[12]; at 0.5 µM
  inhibition: -70.8% (inactive)
[12]; [24]
  inhibition: -121%
[12]; [25]
  inhibition: -50%
[13]; at 0.5 µM
  inhibition: -14.8% (inactive)
[13]; [26]
  inhibition: -11.6%
[13]; [27]
  inhibition: -20.6%
[14]; at 0.5 µM
  inhibition: -14.3% (inactive)
[14]; [28]
  inhibition: -14.8%
[14]; [29]
  inhibition: -20.1%
[15]; at 0.5 µM
  inhibition: -7.92% (inactive)
[15]; [22]
  inhibition: -3.36%
[15]; [23]
  inhibition: -96.9%
[16]; [30]
  inhibition: -23.3%
[16]; at 0.5 µM
  inhibition: -16% (inactive)
[16]; [31]
  inhibition: 2.38%
[17]
  inhibition: -25.7% (inactive)
[17]; [32]
  inhibition: -14.8%
[17]; [33]
  inhibition: -51.5%
[18]; at 0.5 µM
  inhibition: -14.9% (inactive)
[18]; [34]
  inhibition: -11.4%
[18]; cisplatin combination, at 5 µM
  inhibition: -13.9%
[18]; [35]
  inhibition: 0.828%
[18]; single agent, at 5 µM
  inhibition: -12.4%
[19]; at 0.5 µM
  inhibition: -27.5% (inactive)
[19]; cisplatin combo, at 5 µM
  inhibition: -18.3%
[19]; [36]
  inhibition: -12.7%
[19]; [22]
  inhibition: -81.8%
[19]; single agent, at 5 µM
  inhibition: -17.7%
[20]; at 0.5 µM
  inhibition: -62.9% (inactive)
[20]; [37]
  inhibition: -46.3%
[20]; [38]
  inhibition: -75.1%
[20]; single agent, at 0.05 µM
  inhibition: -30.1%
[20]; single agent, at 5 µM
  inhibition: -48.9%

## CCCn1cnc2c1c(=O)n(CCCCC(C)=O)c(=O)n2C
[2]
  period change: 0.185 h (inactive)
[9]
  inhibition: 1% (inactive)
[10]
  fluorescence ratio (interference): 1 (inactive)
[1]
  z-score: 0.675 (inactive)

## CN1CCN(C2Cc3ccccc3Sc3ccc(Cl)cc32)CC1 (stereo not given)
[2]
  period change: 0.285 h (inactive)
[9]
  inhibition: -1% (inactive)
[10]
  fluorescence ratio (interference): 1 (inactive)
[3]
  outcome: inactive
[1]
  z-score: -1.27 (inactive)

## CCc1cccc(N(C)C(N)=Nc2cccc3ccccc23)c1
[2]
  period change: -0.08 h (inactive)
[9]
  inhibition: 1% (inactive)
[10]
  fluorescence ratio (interference): 1 (inactive)
[3]
  outcome: inactive
[1]
  z-score: -1.44 (inactive)

## Cc1cccc(Nc2cc(Cl)nc(SCC(=O)O)n2)c1C
[8]
  survival: 88 (inactive)
[1]
  z-score: 0.215 (inactive)

## O=C(O)CCC(=O)OC[C@@H](NC(=O)C(Cl)Cl)[C@H](O)c1ccc([N+](=O)[O-])cc1
[4]
  inhibition: 29.9%
[5]
  score: 1.53
[6]
  rescue above control: -1.33
[7]
  cytochrome c release ratio: 0.7

## NC1=NCC2c3ccccc3Cc3ccccc3N12 (stereo not given)
[9]
  inhibition: -2% (inactive)
[10]
  fluorescence ratio (interference): 1 (inactive)
[3]
  outcome: inactive
[1]
  z-score: -0.265 (inactive)

## CC(=O)N(CC(O)CN(C(C)=O)c1c(I)c(C(=O)NCC(O)CO)c(I)c(C(=O)NCC(O)CO)c1I)c1c(I)c(C(=O)NCC(O)CO)c(I)c(C(=O)NCC(O)CO)c1I (stereo not given)
[8]
  survival: 2.67 (inactive)
